# Reference: PubChem BioAssay (NCI)
# This is part of a sample that, as a whole, favours compounds with a hit. Of some 83,000 tested, about 20% had one in any assay.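 Interpretation: 100, growth as untreated; towards 0, rising growth inhibition; 0, no net growth; 0 to -100, cell death. Compounds scoring below 10 were considered active.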 A number with no mark means an inactive call. Activity calls are given as the source filed them.
# Tests used:
# Assay in all cases: NCI-60 one-dose screen, 48 h (100 = growth as untreated, 0 = no growth, -100 = all killed)
# [1] = system: SK-MEL-2 melanoma; conditions: 10 µM unless noted
# [2] = system: EKVX NSCLC; conditions: 10 µM unless noted
# [3] = system: SN12C renal; conditions: 10 µM unless noted
# [4] = system: UO-31 renal; conditions: 10 µM unless noted
# [5] = system: ACHN renal; conditions: 10 µM unless noted
# [6] = system: CAKI-1 renal; conditions: 10 µM
# [7] = system: A498 renal; conditions: 10 µM unless noted
# [8] = system: CCRF-CEM leukemia; conditions: 10 µM unless noted
# [9] = system: MOLT-4 leukemia; conditions: 10 µM unless noted
Compound,growth [1],growth [2],growth [3],growth [4],growth [5],growth [6],growth [7],growth [8],growth [9]
COc1ccc(CCNC=O)cc1OC,105%,105%,97.4%,82.3%,101%,100%,102%,105%,100%
COc1cc(C(=O)C[n+]2ccccc2)ccc1OC(C)=O,102%,100%,98.1%,104%,105%,99.3%,78.9%,95.9%,98.2%
O=C(Nc1ccc(-n2ccc3c(NC(=O)c4ccccc4)nccc32)cc1)Nc1cccc(C(F)(F)F)c1,71.9%,65.5%,79.2%,78%,62.2%,68.6%,80.7%,13.8%,35.9%
O=C1c2ccccc2OC=C(c2ccccc2)N1CCCCNc1ccc(F)cc1,89.2%,96.8%,77.4%,53.5%,97.5%,85.8%,98.3%,63.7%,48.4%
O=[N+]([O-])c1ccccc1NC1c2ccccc2Oc2ccccc21,57%,78.2%,92.9%,60.8%,71.2%,45.6%,10.7%,42.9%,13.8%
O=C(Nc1ccc(-n2ccc3c(NC(=O)c4ccccc4)nccc32)cc1)Nc1ccc(Cl)c(Cl)c1,-42.4% (active),39.5%,10.7%,-61.4% (active),2.67% (active),-57.7% (active),68.2%,-34.6% (active),9.08% (active)
Nc1nccc2c1ccn2-c1ccc(NC(=O)c2ccc(N3CCOCC3)c(C(F)(F)F)c2)cc1,35.3%,36.7%,48.8%,-41.2% (active),24.3%,-25.3% (active),-9.64% (active),18.5%,-3.7% (active)
O=C(NCCNc1nccc(-c2c(-c3cccc(O)c3)nc3sccn23)n1)Nc1cccc(C(F)(F)F)c1,54.4%,91.2%,70.7%,75.2%,85.1%,90.3%,111%,23.1%,59.8%
O=C(Nc1ccc(-n2cc(-c3ccncc3)c(-c3ccc(O)c(Cl)c3)n2)cc1)c1cc(Cl)cc(Cl)c1,7.85% (active),56.5%,35.8%,16.4%,16.2%,45.8%,95.4%,16.9%,11.1%
O=C(Nc1cccc(-n2ccc3c(NC(=O)c4ccccc4)nccc32)c1)c1cccc(C(F)(F)F)c1,18.8%,43.4%,25%,22.4%,24.7%,9.21% (active),7.75% (active),8.28% (active),13.1%
COc1ccc(-c2nn(-c3cccc(Cl)c3)cc2-c2cc(-c3ccc(Br)cc3)[nH]c(=O)c2C#N)cc1,122%,88.4%,67.9%,87.3%,91.8%,82.9%,102%,75.4%,76%
CCC(CC(C)C)Nc1ccc(NC(CC)CC(C)C)cc1 (configuration not stated),86.4%,81.4%,96.3%,93%,95.3%,99.1%,94.1%,10.4%,34.5%
Cc1cc(NC(=O)c2cccc(C(F)(F)F)c2)ccc1-n1ccc2c(NC(=O)c3ccccc3)nccc21,101%,94.1%,94%,78.5%,106%,93.1%,112%,88.3%,87.8%
O=C(Nc1ccc(-n2ccc3c(NC(=O)c4ccccc4)ncnc32)cc1)c1cccc(C(F)(F)F)c1,85.8%,63.5%,60.7%,45.9%,34%,27.9%,87.5%,28.2%,19.7%
O=C1C(Cl)=C(Nc2ccccc2)C(=O)C(Cl)=C1Nc1ccccc1,113%,114%,109%,94.2%,109%,106%,78.6%,103%,114%
COc1ccc(-c2nn(-c3ccc(NC(=O)Nc4ccc(Cl)c(C(F)(F)F)c4)cc3)cc2-c2ccncc2)cc1Cl,-43.4% (active),11.1%,16.5%,3.92% (active),7.51% (active),-18.8% (active),-5.72% (active),6.6% (active),8.53% (active)

Compound,growth [1],growth [2],growth [3],growth [4],growth [5],growth [6],growth [7],growth [8],growth [9]
CN(CCNCc1ccccn1)CCNCc1ccccn1,-2.1% (active),23.8%,27.9%,-11.8% (active),0.79% (active),-42% (active),-91.9% (active),10.7%,1.98% (active)
OC[C@@H](O)C(O[C@@H]1O[C@H](CO)[C@H](O)[C@H](O)[C@H]1O)[C@H](O)[C@@H](O)CO (some centres not stated),106%,95.4%,101%,75.5%,94.4%,92.9%,111%,106%,106%
O=C(Nc1ccc(-n2cc(-c3ccncc3)c(-c3ccc(O)c(Cl)c3)n2)cc1)c1cc(C(F)(F)F)cc(C(F)(F)F)c1,68.8%,66.3%,64.4%,50.8%,54.2%,54.4%,76.7%,31.1%,28.3%
CC(C)C1(C(C)C)NC(=O)NC1=O,108%,92.7%,99%,78.4%,106%,88.9%,93.8%,93.7%,97.6%
Oc1ccccc1/C=N/c1ccccn1,97.8%,112%,116%,92.1%,106%,104%,89.5%,116%,102%
CO[C@H]1/C=C/C=C/C=C/C[C@H](OC(=O)[C@@H](C)NC(=O)C2CCCCC2)[C@H](C)[C@@H](O)/C(C)=C\CCC2=CC(=O)C=C(NC(=O)C1)C2=O,-42.7% (active),-17% (active),-10% (active),5.46% (active),-34.8% (active),16.3%,-2.6% (active),-0.0954% (active),-10.4% (active)
COc1ccc(-c2nn(-c3ccc(NC(=O)Nc4cc(C(F)(F)F)cc(C(F)(F)F)c4)cc3)cc2-c2ccncc2)cc1Cl,-38.3% (active),21.7%,17.2%,13.3%,18.5%,5.4% (active),0.688% (active),9.25% (active),6.78% (active)
CCCCOc1nc2ccc(Cl)cc2cc1/C=C/C(=O)/C=C/c1ccc(OC)cc1,90.5%,110%,92.7%,84.4%,105%,99.1%,101%,87.2%,78%
CCOC(=O)C1CN(Cc2ccccc2)C(=O)C1=O (configuration not stated),114%,110%,108%,64.3%,104%,,91.6%,22.9%,
CN[C@@H](CCCNC(N)=NC/C=C(/C)CCC=C(C)C)C(=O)N(C)[C@@H](CCCNC(N)=NCC=C(C)C)C(=O)N[C@H](C)[C@H](OS(=O)(=O)O)c1ccc(OS(=O)(=O)O)c(COS(=O)(=O)O)c1,105%,113%,101%,97.6%,113%,106%,87%,102%,96.9%
COc1ccc(-c2nn(-c3ccc(NC(=O)c4cc(Cl)cc(Cl)c4)cc3)cc2-c2ccncc2)cc1Cl,49.9%,74.6%,85%,25%,63.6%,7.27% (active),50.9%,54.8%,18.9%
O=C(Nc1ccc(-n2ccc3c(NC(=O)c4ccccc4)ncnc32)cc1)Nc1cccc(Cl)c1Cl,-39.1% (active),-5.65% (active),-31.9% (active),-80.4% (active),-20.4% (active),-26% (active),12%,16.5%,25.5%
O=C(NCCNc1nccc(-c2c(-c3cccc(O)c3)nc3sccn23)n1)c1cc(N2CCOCC2)cc(C(F)(F)F)c1,64.5%,88.6%,89.8%,87.5%,79.4%,82.5%,92.8%,52.9%,68.6%
CCOC(=O)n1cnc2c(Cl)ncnc21,154%,106%,119%,97%,108%,89.8%,86%,109%,106%
O=C(Nc1ccc(-n2ccc3c(NC(=O)c4ccccc4)ncnc32)cc1)Nc1ccc(Cl)c(C(F)(F)F)c1,-22.3% (active),8.35% (active),16.4%,23.5%,4.23% (active),-36.8% (active),18.3%,-14.5% (active),1.2% (active)
